Here are results for 40 compounds from PubChem BioAssay (EPA / NIEHS).

SMILES strings stand for the structures. Activity calls are given as the source filed them. The calls were made as follows: active = hit-call score of the fitted dose curve at least 0.9, where 1 is the maximum; inactive = score below 0.9.

This assay can be described thus: BSK_3C_VCAM1: BioMAP Diversity Plus: 3C Assay for Vascular cell adhesion molecule 1 (VCAM1) Biomarker Activity (AID 2282999). To be noted: BioMAP 3C HUVEC, VCAM1 ELISA, cytokine-stimulated; actives raise or lower the signal. How it is done: BSK_3C is a cell-based, multiplexed-readout assay that uses umbilical vein endothelium, a human vascular primary cell, with measurements taken at 24 hours after chemical dosing in a 96-well plate.BSK_3C_VCAM1 is an assay component measured in the BSK_3C assay. It measures VCAM-1 antibody related to regulation of gene expression using ELISA technology.Data from the assay component BSK_3C_VCAM1 was analyzed into 1 assay endpoint. This assay endpoint, BSK_3C_VCAM1, was analyzed with bidirectional fitting relative to DMSO as the negative control and baseline of activity. Using a type of binding reporter, gain or loss-of-signal activity can be used to understand changes in the signaling as they relate to the gene VCAM1. Furthermore, this assay endpoint can be referred to as a primary readout, because this assay has produced multiple assay endpoints where this one serves a signaling function. To generalize the intended target to other relatable targets, this assay endpoint is annotated to the cell adhesion molecules intended target family, where the subfamily is Immunoglobulin CAM.
The levels of cell surface (or secreted, indicated by the prefix "s") biomarker endpoints were measured by ELISA. Overt cytotoxicity to cells in confluent adherent cultures (all systems other than the BT system) was assessed by measuring total protein levels using sulforhodamine B (SRB) staining in parallel cultures at the time of biomarker measurements, indicated as SRB endpoints. For proliferation assays for adherent cell types, individual cell types are cultured at sub-confluence and relative cell numbers quantified by SRB staining at time points optimized for each system (48 h: 3C and CASM3C systems; 72 h: BT and HDF3CGF systems; 96 h: SAg system). SRB was performed by staining cells with 0.1% SRB after fixation with 10% TCA and reading wells at 560 nm.Viability and proliferation of PBMC (T cells) was quantified by Alamar Blue reduction for the SAg and BT systems. For PBMC viability (referred to as PBMC Cytotoxicity within the assay endpoint names), cells were plated (75,000/well in a 96-well plate) and then chemical samples added for 1 h before addition of activators, SEB and TSST-1 (20 ng/mL final concentration each). Cells were incubated for 90 h. Then, Alamar Blue (20 uL/well) (Invitrogen, Cat DAL1100) was added for 6 h, and the plates were read with a fluorescence microplate reader at 546/580 nm (excitation/emission). For PBMC proliferation, cells were plated and activated as above but incubated for only 16 h prior to addition of Alamar Blue. Plates were read after 6 h.
A general note: An ELISA detects its analyte on a solid surface through an enzyme-linked reagent.
`CC=C(C)C=CC=C(C)C`: the AC50 (usually the concentration at which the activity in the assay is half-maximal) is 18.6 µM (active). `O=C(Oc1ccccc1)c1ccccc1C(=O)Oc1ccccc1`: the result was inactive. Regarding `CCNc1nc(NC(C)(C)C)nc(OC)n1`, the result was inactive.

For the compound `CC(C)CCCCCOC(=O)CS`, the result was inactive. The same measure, in the same setting: with `CC(c1cc(C(C)(C)C)cc(C(C)(C)C)c1O)c1cc(C(C)(C)C)cc(C(C)(C)C)c1O` the entry was “inactive”; with `Nc1ccc(C(=O)O)cc1`, “inactive”.

`CCOC(=O)C1=NN(c2ccc(Cl)cc2Cl)C(C)(C(=O)OCC)C1` (stereo not given): the result was inactive. The same measure, in the same setting: next, `C1CNCCN1`: “inactive”; `CC1=CC=C(C(C)C)CC1`: “inactive”. Consider `C=CC(=O)OCCCCCCOC(=O)C=C`, for which the half-maximal activity concentration (AC50) was 10.4 µM (active).

As for `CC1(C)CC(O)CC(C)(C)N1[O]`, the result was inactive. On the same count and under the same terms, next, `O=C1CCCCCCCCCCCN1`: “inactive”. For the compound `CCCCCCCCCCCC(=O)N(C)CC(=O)O`, the outcome was inactive. Same read-out and setting: next, `C=CCCCCCCCCC=O`: “inactive”. As to `CC(C)c1cccc(C(C)C)c1N`, the result was inactive.

Regarding `CC/C=C\C/C=C\C/C=C\CCCCCCCC(=O)OC`, the AC50 was 14.2 µM (active). Consider `O=C1CCCCCCCCCCC1`, for which the result was inactive. On to `Oc1ccc(/C=C/c2cc(O)cc(O)c2)cc1`, for which the outcome was inactive. Same read-out and setting: next, `CCC1(C)C(=O)N(Cl)C(=O)N1Cl` (stereo not given): “inactive”.

As to `C=CC(=O)NCOCCCC`, the result was inactive. On the same count and under the same terms, with `C=CC(=O)NC(C)(C)C` the entry was “inactive”; with `CCCCCCOC(=O)CCCCC(=O)OCCCCCC`, “inactive”. On the same count and under the same terms, with `CC(CCC(=O)O)(c1ccc(O)cc1)c1ccc(O)cc1` the entry was “inactive”; with `O=C(O)C(F)(F)C(F)(F)C(F)(F)C(F)(F)C(=O)O`, “inactive”; with `CCOC(=O)C1=NOC(c2ccccc2)(c2ccccc2)C1`, “inactive”. As to `CCCCCCCO`, the outcome was inactive. On the same count and under the same terms, with `CCCCCCC=O` the entry was “inactive”. Take `C=CC(=O)OCC(C)OCC(C)OCC(C)OC(=O)C=C` (stereo not given): the AC50 was 12.1 µM (active). On to `CC(Cl)COP(=O)(OCC(C)Cl)OCC(C)Cl` (stereo not given), for which the result was inactive. `c1ccc2c(c1)[nH]c1ccccc12`: the outcome was inactive. As to `CCCCC1C(=O)N(c2ccccc2)N(c2ccccc2)C1=O`, the outcome was inactive. The same measure, in the same setting: with `CCCCCCCCC(CO)CCCCCC` (stereo not given) the entry was “inactive”; with `CC(C)C(=O)OCCc1ccccc1`, “inactive”; with `CCc1cccc(C)c1N(C(=O)CS(=O)(=O)O)C(C)COC` (stereo not given), “inactive”.

As for `COC(OC)(C(=O)c1ccccc1)c1ccccc1`, the outcome was inactive. Same read-out and setting: next, `COc1ccc(C(=O)c2ccccc2)c(O)c1`: “inactive”; `Cc1ccc([N+](=O)[O-])cc1N`: “inactive”. For `Cc1c(O)cccc1O`, the result was inactive.

Regarding `Nc1cccc(N)n1`, the result was inactive. Still for that read-out and setting: with `Nc1nc(N)nc(-c2ccccc2)n1` the entry was “inactive”.
